Holding throughout (assay): HT-SELEX; high values mean tight binding
Holding throughout (details): protein: recombinant; vector His6-GST; dsDNA, one strand shown

In experiment [1] the target is T1, SALL4 ZFC4 WT (HT-SELEX) (Mus musculus, UniProt Q8BX22 870-940).
T1 sequence: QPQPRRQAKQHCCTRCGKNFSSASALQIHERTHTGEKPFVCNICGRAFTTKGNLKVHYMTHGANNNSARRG
The method in brief: (§1)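 Up to 6 cycles of selection were run in triplicate. In each, purified recombinant mouse SALL4 zinc finger cluster 4 (residues 870–940, 1 µg) was incubated with library DNA (1.5 µg first cycle, 200 ng later) in 100 µl of 10 mM Tris–HCl pH 7.5, 50 mM NaCl, poly(dI-dC), DTT for 10 min at room temperature, then complexes were captured on Ni2+ beads, washed and PCR-amplified; final pools were MiSeq-sequenced and scanned for 6-mers. Binding signal is each canonical k-mer's read fraction as fold change versus the initial random library.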

In experiment [2] the target is T2, SALL4 ZFC4 R900W (HT-SELEX) (Mus musculus, UniProt Q8BX22 870-940, R900W).
T2 sequence: T1 sequence with R31W
The method in brief: as §1

Experiment [3] has as its target T3, SALL4 ZFC4 G921D (HT-SELEX) (Mus musculus, UniProt Q8BX22 870-940, G921D).
T3 sequence: T1 sequence with G52D
The method in brief:
as §1

Changes are numbered by the printed parent chain.

Turning to ACCGTA, the values for the binding signal in experiment [1], in experiment [2] and in experiment [3] were 0.728 ± 0.0197 fold-change vs cycle 0, 0.818 ± 0.0316 fold-change vs cycle 0 and 0.868 ± 0.0103 fold-change vs cycle 0, respectively.

Take CCCCTA: the binding signal was 0.489 ± 0.0364 fold-change vs cycle 0 in experiment [1], 0.584 ± 0.015 fold-change vs cycle 0 in experiment [2] and 0.638 ± 0.0291 fold-change vs cycle 0 in experiment [3].

CTTACA: the binding signal in experiment [1] is 1.41 ± 0.0514 fold-change vs cycle 0; in experiment [2], 1.55 ± 0.0884 fold-change vs cycle 0; in experiment [3], 1.43 ± 0.0941 fold-change vs cycle 0.

ACAACT: the binding signal in experiment [1] turned out to be 1.25 ± 0.0434 fold-change vs cycle 0; in experiment [2] it was 1.37 ± 0.0317 fold-change vs cycle 0; in experiment [3], 1.38 ± 0.0748 fold-change vs cycle 0.

For the sequence AAAAAG, the binding signal came to 1.57 ± 0.0619 fold-change vs cycle 0 in experiment [1], 1.68 ± 0.0943 fold-change vs cycle 0 in experiment [2] and 1.52 ± 0.129 fold-change vs cycle 0 in experiment [3].

In the case of GTGAAC, the binding signal in experiment [1] is 0.832 ± 0.046 fold-change vs cycle 0; in experiment [2], 0.941 ± 0.022 fold-change vs cycle 0; in experiment [3], 1.01 ± 0.0456 fold-change vs cycle 0.

For the sequence TCATGA, the binding signal in experiment [1] was determined as 1.45 ± 0.0979 fold-change vs cycle 0; in experiment [2], 1.54 ± 0.0952 fold-change vs cycle 0; in experiment [3], 1.49 ± 0.115 fold-change vs cycle 0.

Take AAGCTA: the binding signal amounted to 1.18 ± 0.0764 fold-change vs cycle 0 in experiment [1], 1.3 ± 0.0578 fold-change vs cycle 0 in experiment [2] and 1.28 ± 0.0869 fold-change vs cycle 0 in experiment [3].

Regarding ACCTAG, the values for the binding signal in experiment [1], in experiment [2] and in experiment [3] were 0.875 ± 0.0697 fold-change vs cycle 0, 0.986 ± 0.0422 fold-change vs cycle 0 and 1.04 ± 0.0407 fold-change vs cycle 0, respectively.

In the case of CAGATC, the binding signal in experiment [1] turned out to be 0.723 ± 0.0477 fold-change vs cycle 0; in experiment [2] it was 0.849 ± 0.0155 fold-change vs cycle 0; in experiment [3], 0.964 ± 0.0486 fold-change vs cycle 0.

For TACACA, the figures for the binding signal in experiment [1], in experiment [2] and in experiment [3] were 1.21 ± 0.07 fold-change vs cycle 0, 1.3 ± 0.0721 fold-change vs cycle 0 and 1.29 ± 0.0617 fold-change vs cycle 0, respectively.

With AACAGT, the binding signal was found to be 1.28 ± 0.0479 fold-change vs cycle 0 in experiment [1], 1.41 ± 0.0726 fold-change vs cycle 0 in experiment [2] and 1.35 ± 0.0692 fold-change vs cycle 0 in experiment [3].

Turning to GAAGAA, the binding signal in experiment [1] is 1.38 ± 0.0779 fold-change vs cycle 0; in experiment [2], 1.56 ± 0.142 fold-change vs cycle 0; in experiment [3], 1.41 ± 0.156 fold-change vs cycle 0.

As for CCTATC, the binding signal in experiment [1] worked out at 0.811 ± 0.0304 fold-change vs cycle 0; in experiment [2], 0.939 ± 0.00665 fold-change vs cycle 0; in experiment [3], 0.994 ± 0.0224 fold-change vs cycle 0.

GGAAAC: the binding signal in experiment [1] is 0.775 ± 0.0365 fold-change vs cycle 0; in experiment [2], 0.874 ± 0.0459 fold-change vs cycle 0; in experiment [3], 0.9097 ± 0.00842 fold-change vs cycle 0.

Take ACACAA: the binding signal stood at 1.07 ± 0.0495 fold-change vs cycle 0 in experiment [1], 1.2 ± 0.0676 fold-change vs cycle 0 in experiment [2] and 1.19 ± 0.0605 fold-change vs cycle 0 in experiment [3].

On to CATCAG, for which the binding signal stood at 0.861 ± 0.0198 fold-change vs cycle 0 in experiment [1], 0.967 ± 0.0193 fold-change vs cycle 0 in experiment [2] and 0.996 ± 0.0231 fold-change vs cycle 0 in experiment [3].

As for CTAATC, the binding signal was 1.38 ± 0.0603 fold-change vs cycle 0 in experiment [1], 1.55 ± 0.0541 fold-change vs cycle 0 in experiment [2] and 1.43 ± 0.0842 fold-change vs cycle 0 in experiment [3].

On to ATGAGG, for which the binding signal in experiment [1] amounted to 0.907 ± 0.0235 fold-change vs cycle 0; in experiment [2], 1.03 ± 0.0436 fold-change vs cycle 0; in experiment [3], 1.06 ± 0.0374 fold-change vs cycle 0.

For CTACGA, the values for the binding signal in experiment [1], in experiment [2] and in experiment [3] were 0.656 ± 0.0504 fold-change vs cycle 0, 0.762 ± 0.0209 fold-change vs cycle 0 and 0.827 ± 0.0362 fold-change vs cycle 0, respectively.

As to ATAGAC, the binding signal in experiment [1] is 1.2 ± 0.024 fold-change vs cycle 0; in experiment [2], 1.29 ± 0.0416 fold-change vs cycle 0; in experiment [3], 1.3 ± 0.09 fold-change vs cycle 0.

On to CTCATA, for which the binding signal in experiment [1] is 1.52 ± 0.0984 fold-change vs cycle 0; in experiment [2] it was 1.48 ± 0.0543 fold-change vs cycle 0; in experiment [3] it was 1.41 ± 0.106 fold-change vs cycle 0.

Take AAGGGA: the binding signal in experiment [1] worked out at 0.928 ± 0.0784 fold-change vs cycle 0; in experiment [2], 1.09 ± 0.0682 fold-change vs cycle 0; in experiment [3], 1.03 ± 0.0363 fold-change vs cycle 0.

On to CAATCC, for which the binding signal in experiment [1] worked out at 0.816 ± 0.0436 fold-change vs cycle 0; in experiment [2] it was 0.939 ± 0.0312 fold-change vs cycle 0; in experiment [3], 0.973 ± 0.0236 fold-change vs cycle 0.

For CCATGG, the binding signal in experiment [1] came to 0.445 ± 0.023 fold-change vs cycle 0; in experiment [2], 0.524 ± 0.00825 fold-change vs cycle 0; in experiment [3], 0.622 ± 0.0615 fold-change vs cycle 0.

Consider GATGAC, for which the binding signal came to 0.865 ± 0.0236 fold-change vs cycle 0 in experiment [1], 0.962 ± 0.0544 fold-change vs cycle 0 in experiment [2] and 1.01 ± 0.0406 fold-change vs cycle 0 in experiment [3].

Turning to GAAACA, the binding signal amounted to 1.23 ± 0.0252 fold-change vs cycle 0 in experiment [1], 1.33 ± 0.0252 fold-change vs cycle 0 in experiment [2] and 1.29 ± 0.046 fold-change vs cycle 0 in experiment [3].

As to CTCTCC, the values for the binding signal in experiment [1], in experiment [2] and in experiment [3] were 0.497 ± 0.0273 fold-change vs cycle 0, 0.603 ± 0.0441 fold-change vs cycle 0 and 0.672 ± 0.0341 fold-change vs cycle 0, respectively.

On to ACGACA, for which the binding signal came out at 0.543 ± 0.0412 fold-change vs cycle 0 in experiment [1], 0.639 ± 0.0243 fold-change vs cycle 0 in experiment [2] and 0.747 ± 0.0208 fold-change vs cycle 0 in experiment [3].

As for GATTGA, the results for the binding signal in experiment [1], in experiment [2] and in experiment [3] were 1.34 ± 0.0367 fold-change vs cycle 0, 1.46 ± 0.0217 fold-change vs cycle 0 and 1.43 ± 0.0387 fold-change vs cycle 0, respectively.
